Compounds without any hit were thinned out: in the full panel of roughly 83,000, 20% have a hit.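 Negative percent growth values reflect cell death: -40 means 40% of the cells present at the start died, and -100 means all died.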 Unmarked numbers belong to inactive results. Activity calls are given as the source filed them. Rule for the calls: active = growth percent below 10; inactive = the rest.

Test systems include SR leukemia; RPMI-8226 leukemia; OVCAR-8 ovarian; OVCAR-5 ovarian; OVCAR-4 ovarian; SK-OV-3 ovarian; IGROV1 ovarian; OVCAR-3 ovarian; HS 578T breast; NCI/ADR-RES ovarian.
What all share (assay): NCI-60 one-dose screen, 48 h (100 = growth as untreated, 0 = no growth, -100 = all killed)
Common to all, as to conditions: 10 µM

Turning to `CC(C)c1ccc(C(=O)Nc2sc3c(c2C(N)=O)CCC(=O)C3=O)cc1`, the growth is 72.8% with SR leukemia; 85% in the assay with RPMI-8226 leukemia; 94.2% in the assay on OVCAR-8 ovarian; 114% with OVCAR-5 ovarian; 91.5% in the assay on OVCAR-4 ovarian; 89.4% in the assay on SK-OV-3 ovarian. For the same molecule, the growth in the assay on IGROV1 ovarian is 72.4%; in the assay on OVCAR-3 ovarian, 87%; in the assay with HS 578T breast, 93.7%; in the assay with NCI/ADR-RES ovarian, 97.4%.

As for `Cc1cccc(-c2nc(Nc3ccccc3C(=O)O)c3ccccc3n2)c1`, the growth was 23% in the assay with SR leukemia; 28.6% with RPMI-8226 leukemia; 60.3% with OVCAR-8 ovarian; 77% in the assay with OVCAR-5 ovarian; 41.9% in the assay with OVCAR-4 ovarian; 76.7% with SK-OV-3 ovarian. In addition, the growth was 59.2% in the assay on IGROV1 ovarian, 34.1% in the assay on OVCAR-3 ovarian, 16.6% with HS 578T breast and 24.8% with NCI/ADR-RES ovarian.

In the case of `CN(C(=O)c1ccc(C(F)(F)F)cc1C(F)(F)F)c1sc2c(c1C#N)CCC(=O)C2`, the growth in the assay with SR leukemia was 1.6% (active); with RPMI-8226 leukemia it was 14.3%; with OVCAR-8 ovarian, 82.2%; in the assay with OVCAR-5 ovarian, 108%; with OVCAR-4 ovarian, 59.3%; in the assay with SK-OV-3 ovarian, 85.9%. Further, the growth with IGROV1 ovarian is 97.6%; in the assay with OVCAR-3 ovarian, 29.7%; in the assay on HS 578T breast, 69.4%; with NCI/ADR-RES ovarian, 55%.

As for `CCCn1c(=O)c2[nH]c(-c3ccc(OCc4nc5ccc(C(F)(F)F)cc5[nH]4)cc3)nc2n(CCC)c1=O`, the growth with SR leukemia was 24.6%; in the assay on RPMI-8226 leukemia, 28.1%; with OVCAR-8 ovarian it was -7.74% (active); with OVCAR-5 ovarian, 82.3%; in the assay on OVCAR-4 ovarian, 60%; in the assay on SK-OV-3 ovarian it was 90.7%. Further, the growth was 62.7% with IGROV1 ovarian, 52.5% in the assay on OVCAR-3 ovarian, 33.4% in the assay on HS 578T breast and 55.8% in the assay on NCI/ADR-RES ovarian.

`COc1cc2c3c(n(CCCNC(C)C)c(=O)c2cc1OC)-c1nc2c(cc1C3=O)OCO2`: the growth is 2.57% (active) in the assay on SR leukemia; -26.2% (active) in the assay on RPMI-8226 leukemia; -58% (active) in the assay with OVCAR-8 ovarian; -93.2% (active) with OVCAR-5 ovarian; 49.8% in the assay on OVCAR-4 ovarian; 26.5% with SK-OV-3 ovarian. Moreover, the growth is 40.8% with IGROV1 ovarian, -97.4% (active) in the assay with OVCAR-3 ovarian, 88.8% with HS 578T breast and -72% (active) in the assay with NCI/ADR-RES ovarian.

On to `CC[C@]12C=CCN3CC[C@@]4(c5cc(C#CCNc6ccc(C)c(Nc7nccc(-c8cccnc8)n7)c6)c(OC)cc5N(C)[C@H]4[C@@](O)(C(=O)OC)[C@@H]1OC(C)=O)C32` (stereo not given in full), for which the growth is 21.3% in the assay with SR leukemia; 38.5% with RPMI-8226 leukemia; 48.6% with OVCAR-8 ovarian; 81.9% with OVCAR-5 ovarian; 41.4% in the assay with OVCAR-4 ovarian; 110% in the assay with SK-OV-3 ovarian. The growth is 60.7% in the assay on IGROV1 ovarian, 48.1% in the assay with OVCAR-3 ovarian, 55.7% with HS 578T breast and 54.4% in the assay on NCI/ADR-RES ovarian.

As for `Cc1cccc(NC(=O)CSc2nc3ccc(F)cc3c(=O)n2-c2ccc(Cl)cc2)c1C`, the growth was 61.9% in the assay on SR leukemia; 88.1% in the assay with RPMI-8226 leukemia; 32.5% in the assay on OVCAR-8 ovarian; 90.3% in the assay with OVCAR-5 ovarian; 67.7% in the assay with OVCAR-4 ovarian; 56.8% with SK-OV-3 ovarian. The growth with IGROV1 ovarian was 53%; in the assay on OVCAR-3 ovarian it was 93.9%; in the assay on HS 578T breast, 25.7%; with NCI/ADR-RES ovarian, 56%.

With `COc1ccc2[nH]cc(/C=N/Nc3cccc(Cl)n3)c2c1`, the growth with SR leukemia was 17.1%; with RPMI-8226 leukemia, -0.856% (active); with OVCAR-8 ovarian, 57.9%; with OVCAR-5 ovarian, 77.4%; with OVCAR-4 ovarian, 59.8%; in the assay on SK-OV-3 ovarian, 91.4%. In addition, the growth in the assay with IGROV1 ovarian was 5.42% (active); with OVCAR-3 ovarian, 17.4%; in the assay with HS 578T breast, 49.9%; with NCI/ADR-RES ovarian, 22.2%.

Regarding `CN(C(=O)c1ccc(C(C)(C)C)cc1)c1sc2c(c1C#N)CCC(=O)C2`, the growth with SR leukemia was 13.7%; in the assay on RPMI-8226 leukemia, 9.38% (active); in the assay with OVCAR-8 ovarian, 5.3% (active); with OVCAR-5 ovarian, 8.47% (active); in the assay with OVCAR-4 ovarian, 1.97% (active); in the assay on SK-OV-3 ovarian, 101%. The growth with IGROV1 ovarian is -34.4% (active); in the assay on OVCAR-3 ovarian, -69.7% (active); in the assay with HS 578T breast, 11.8%; in the assay with NCI/ADR-RES ovarian, -35.1% (active).

Consider `CC(C)(C)c1ccc(NCc2cn(-c3ccc(C(=O)O)cc3)nc2-c2ccc(C#N)cc2)cc1`, for which the growth in the assay with SR leukemia is 5.39% (active); in the assay on RPMI-8226 leukemia it was 14.6%; in the assay with OVCAR-8 ovarian, 28.5%; in the assay with OVCAR-5 ovarian it was 32.6%; in the assay with OVCAR-4 ovarian, 36.7%; with SK-OV-3 ovarian, 112%. In addition, the growth with IGROV1 ovarian was 36.5%; with OVCAR-3 ovarian, 19.7%; in the assay with HS 578T breast, 37.4%; in the assay on NCI/ADR-RES ovarian, 11.7%.

For the molecule `N#Cc1ccc(-c2nn(-c3ccc(C(=O)O)cc3)cc2CNc2cccc(Br)c2)cc1`, the growth in the assay on SR leukemia is 40.2%; in the assay with RPMI-8226 leukemia it was 33.1%; in the assay on OVCAR-8 ovarian, 49%; in the assay with OVCAR-5 ovarian, 99.6%; with OVCAR-4 ovarian it was 75.5%; with SK-OV-3 ovarian it was 112%. Also, the growth with IGROV1 ovarian is 79%; with OVCAR-3 ovarian, 38.7%; in the assay with HS 578T breast, 52.6%; with NCI/ADR-RES ovarian, 13%.

Regarding `Cc1ccc2nc(-c3ccc(-c4nnc(SCC(=O)Nc5ccc(Br)cc5)o4)cc3)[nH]c2c1`, the growth is 16.1% with SR leukemia; 41.3% in the assay on RPMI-8226 leukemia; 20.4% in the assay on OVCAR-8 ovarian; 92.4% in the assay on OVCAR-5 ovarian; 76.8% in the assay with OVCAR-4 ovarian; 72.1% in the assay with SK-OV-3 ovarian. The growth in the assay on IGROV1 ovarian is 91.2%; in the assay with OVCAR-3 ovarian it was 82.9%; in the assay with HS 578T breast, 70.8%; in the assay on NCI/ADR-RES ovarian, 61.3%.
